Results filed as inconclusive are left out. Activity calls are given as the source filed them. Calls come from the whole dose curve; as a rule, active = well fitted curve in the direction sought with a large enough effect in the repeat runs; inconclusive = weak or mixed curves; inactive = no such curve, though single readings can be large; an effect the other way counts as inactive or inconclusive.
Legend:
[1] = qHTS RealTime-Glo MT Cell Viability Assay in HepG2 cells - 8 hour (AID 1224873); note: nearly all actives have a fitted effect of over 55% in size
Method in brief: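 HepG2 cells (600/well) mixed with RealTime-Glo MT reagent, settled 5 h at 37 C/5% CO2 before compound addition. Nonlytic NanoLuc luminescence from viable-cell prosubstrate reduction read repeatedly during 40 h treatment at 37 C.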

[2] = A CellTox Green Cytotoxicity Assay to monitor cytotoxicity in HEK293 cells - 24 hour (AID 1224875); note: nearly all actives have a fitted effect of over 45% in size; note: potency is the fitted concentration of half-maximal effect
Method in brief: (§1)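 Nonlytic real-time cytotoxicity: HEK293 + CellTox Green reagent plated, 5 h preincubation, pintool compound addition (23 nL in DMSO), 37 C for 40 h, fluorescence measured at successive time points.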

[3] = A CellTox Green Cytotoxicity Assay to monitor cytotoxicity in HepG2 cells - 16 hour (AID 1224876); note: nearly all actives have a fitted effect of over 45% in size
Method in brief: (§2)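 Read-out is fluorescence of a cyanine dye excluded from live cells that stains DNA of dead HepG2 cells, with signal proportional to cytotoxicity. Plates were read at 0, 8, 16, 24, 32 and 40 h after compound addition.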

[4] = qHTS RealTime-Glo MT Cell Viability Assay in HepG2 cells - 32 hour (AID 1224877); note: nearly all actives have a fitted effect of over 55% in size
Method in brief: (§3)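 Real-time, nonlytic viability: 600 HepG2 cells/well mixed with NanoLuc enzyme plus prosubstrate; 5 h settle, compound (DMSO) added by pintool; luminescence monitored over 40 h at 37 C.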

[5] = A CellTox Green Cytotoxicity Assay to monitor cytotoxicity in HEK293 cells - 32 hour (AID 1224881); note: nearly all actives have a fitted effect of over 40% in size; note: potency is the fitted concentration of half-maximal effect
Method in brief: as §1

[6] = A CellTox Green Cytotoxicity Assay to monitor cytotoxicity in HepG2 cells - 0 hour (AID 1224882); note: nearly all actives have a fitted effect of over 35% in size
Method in brief: as §2

[7] = A CellTox Green Cytotoxicity Assay to monitor cytotoxicity in HEK293 cells - 8 hour (AID 1224884); note: nearly all actives have a fitted effect of over 35% in size
Method in brief: as §1

[8] = qHTS RealTime-Glo MT Cell Viability Assay in HepG2 cells - 16 hour (AID 1224885); note: nearly all actives have a fitted effect of over 50% in size
Method in brief: as §3

[9] = qHTS RealTime-Glo MT Cell Viability Assay in HEK293 cells - 8 hour (AID 1224887); note: top concentration of the series differs between compounds; nearly all actives have a fitted effect of over 50% in size
Method in brief: (§4)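 Cells were seeded together with NanoLuc luciferase and a prosubstrate that viable cells reduce to a luciferase substrate. After a 5 h incubation at 37 C/5% CO2, compounds were added and luminescence was measured repeatedly during 40 h of treatment.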

[10] = A CellTox Green Cytotoxicity Assay to monitor cytotoxicity in HEK293 cells - 16 hour (AID 1224888); note: nearly all actives have a fitted effect of over 35% in size
Method in brief: as §1

[11] = qHTS RealTime-Glo MT Cell Viability Assay in HepG2 cells - 0 hour (AID 1224889); note: nearly all actives have a fitted effect of over 50% in size
Method in brief: as §3

[12] = A CellTox Green Cytotoxicity Assay to monitor cytotoxicity in HepG2 cells - 8 hour (AID 1224890); note: nearly all actives have a fitted effect of over 45% in size
Method in brief: as §2

[13] = A CellTox Green Cytotoxicity Assay to monitor cytotoxicity in HEK293 cells - 40 hour (AID 1224871); note: nearly all actives have a fitted effect of over 45% in size; note: potency is the fitted concentration of half-maximal effect
Method in brief: as §1

[14] = A CellTox Green Cytotoxicity Assay to monitor cytotoxicity in HepG2 cells - 24 hour (AID 1224878); note: nearly all actives have a fitted effect of over 45% in size
Method in brief: as §2

[15] = qHTS RealTime-Glo MT Cell Viability Assay in HEK293 cells - 0 hour (AID 1224880)
Method in brief: as §4

[16] = A CellTox Green Cytotoxicity Assay to monitor cytotoxicity in HepG2 cells - 32 hour (AID 1224883); note: nearly all actives have a fitted effect of over 50% in size; note: potency is the fitted concentration of half-maximal effect
Method in brief: as §2

[17] = A CellTox Green Cytotoxicity Assay to monitor cytotoxicity in HepG2 cells - 40 hour (AID 1224879); note: nearly all actives have a fitted effect of over 40% in size; note: potency is the fitted concentration of half-maximal effect
Method in brief: as §2

[18] = qHTS RealTime-Glo MT Cell Viability Assay in HEK293 cells - 40 hour (AID 1224874); settings: RealTime-Glo luminescence; max response: hits give low values; note: nearly all actives have a fitted effect of over 50% in size; note: potency is the fitted concentration of half-maximal effect
Method in brief: as §4

[19] = qHTS RealTime-Glo MT Cell Viability Assay in HEK293 cells - 16 hour (AID 1224872); note: nearly all actives have a fitted effect of over 50% in size; note: potency is the fitted concentration of half-maximal effect
Method in brief: (§5)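 Cells + reagent dispensed (600 cells/well, HEK293) → 5 h at 37 C/5% CO2 → 23 nL compound in DMSO pinned → 40 h at 37 C → luminescence read at 0, 8, 16, 24, 32, 40 h.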

[20] = qHTS RealTime-Glo MT Cell Viability Assay in HEK293 cells - 24 hour (AID 1224886); note: nearly all actives have a fitted effect of over 50% in size; note: potency is the fitted concentration of half-maximal effect
Method in brief: as §5
% is set by controls: 0 for no effect and ±100 for the full control effect.

O=C1NCN(c2ccccc2)C12CCN(CCCOc1ccc(F)cc1)CC2
inactive: Potency [1] | Potency [2] | Potency [3] | Potency [4] | Potency [5] | Potency [6] | Potency [7] | Potency [8] | Potency [9] | Potency [10] | Potency [11] | Potency [12]

[CH3][Sn]([CH3])([Cl])[Cl]
inactive: Potency [13] | Potency [1] | Potency [2] | Potency [4] | Potency [14] | Potency [15] | Potency [5] | Potency [6] | Potency [16] | Potency [7] | Potency [9] | Potency [10] | Potency [11] | Potency [12]

COP(=O)(OC)O/C(=C/Cl)c1cc(Cl)c(Cl)cc1Cl
active: Potency [17] 36.6 µM
inactive: Potency [1] | Potency [2] | Potency [3] | Potency [4] | Potency [14] | Potency [15] | Potency [5] | Potency [6] | Potency [7] | Potency [8] | Potency [9] | Potency [10] | Potency [11]

CC[C@H]1C[C@H]2[C@@H]3CCC4=CC(=O)CC[C@@H]4[C@H]3CC[C@]2(C)[C@H]1O
active: Potency [18] 23.9 µM | Potency [17] 21.3 µM
inactive: Potency [1] | Potency [2] | Potency [3] | Potency [4] | Potency [6] | Potency [7] | Potency [8] | Potency [9] | Potency [10] | Potency [11] | Potency [12]

COC(C)(C)CCC[C@H](C)C/C=C/C(C)=C/C(=O)OC(C)C
inactive: Potency [19] | Potency [1] | max response [18] -3.6% | Potency [2] | Potency [3] | Potency [4] | Potency [14] | Potency [17] | Potency [15] | Potency [6] | Potency [16] | Potency [7] | Potency [8] | Potency [20] | Potency [11] | Potency [12]

O=C1CN=C(c2ccccc2)c2cc(Cl)ccc2N1CC1CC1
inactive: Potency [13] | Potency [1] | Potency [2] | Potency [3] | Potency [4] | Potency [14] | Potency [5] | Potency [6] | Potency [16] | Potency [8] | Potency [10] | Potency [12]

CC1(C)CCC(Cc2ccc(Cl)cc2)C1(O)Cn1cncn1 (stereo not drawn)
active: Potency [19] 24.5 µM | Potency [18] 24.5 µM | Potency [17] 54.9 µM | Potency [16] 54.9 µM | Potency [20] 24.5 µM
inactive: Potency [2] | Potency [4] | Potency [15] | Potency [5] | Potency [6] | Potency [7] | Potency [10] | Potency [11]

CCCC(Cn1cncn1)c1ccc(Cl)cc1Cl (stereo not drawn)
inactive: Potency [4] | Potency [15] | Potency [6] | Potency [7] | Potency [10] | Potency [11] | Potency [12]
active: Potency [18] 21.9 µM | Potency [16] 49 µM | Potency [20] 21.9 µM

C=CC[C@]1(O)CC[C@H]2[C@@H]3CCC4=CC(=O)CCC4=C3C=C[C@@]21C
active: Potency [19] 19 µM | Potency [20] 19 µM
inactive: Potency [2] | Potency [3] | Potency [14] | Potency [17] | Potency [15] | Potency [6] | Potency [16] | Potency [7] | Potency [10] | Potency [12]

O=C(O)C1(c2ccc3c(c2)OC[C@H](Cc2ccc(-c4ccccc4)cc2)[C@H]3O)CCCC1
active: Potency [13] 34.7 µM | Potency [2] 38.9 µM | Potency [17] 49 µM | Potency [5] 34.7 µM | Potency [16] 43.6 µM
inactive: Potency [1] | Potency [4] | Potency [15] | Potency [6] | Potency [8] | Potency [11] | Potency [12]

O=C(NC(=O)c1c(F)cccc1F)Nc1cc(Cl)c(Oc2ncc(C(F)(F)F)cc2Cl)c(Cl)c1
inactive: Potency [13] | Potency [1] | Potency [2] | Potency [4] | Potency [14] | Potency [17] | Potency [15] | Potency [5] | Potency [6] | Potency [16] | Potency [7] | Potency [9] | Potency [10] | Potency [11] | Potency [12]

CC(C)(C)c1cc([N+](=O)[O-])cc([N+](=O)[O-])c1O
inactive: Potency [1] | Potency [2] | Potency [3] | Potency [14] | Potency [5] | Potency [8] | Potency [9] | Potency [10]

CC1CC(CC2CCC(N)C(C)C2)CCC1N (stereo not drawn)
active: Potency [18] 55.8 µM | Potency [2] 62.7 µM | Potency [20] 44.4 µM
inactive: Potency [1] | Potency [3] | Potency [4] | Potency [14] | Potency [17] | Potency [15] | Potency [6] | Potency [16] | Potency [7] | Potency [8] | Potency [10] | Potency [11] | Potency [12]

Clc1ccc(C(OCCN2CCCCC2)c2ccccc2)cc1 (stereo not drawn)
inactive: Potency [1] | Potency [4] | Potency [6] | Potency [7] | Potency [8] | Potency [9] | Potency [10] | Potency [11] | Potency [12]

O=S(=O)(O)C(F)(F)C(F)(F)C(F)(F)C(F)(F)F
inactive: Potency [13] | Potency [1] | Potency [2] | Potency [4] | Potency [14] | Potency [17] | Potency [5] | Potency [16] | Potency [7] | Potency [10] | Potency [11] | Potency [12]
